Six compounds from PubChem BioAssay (NCATS) can be followed below.

Experiment [1] addresses Lysosomal acid glucosylceramidase (Homo sapiens) (UniProt P04062). The experiment in a line: Glucocerebrosidase-p2 (AID 348; in the data active = potency below about 10 µM; also: potency is read from the fitted curve at half-maximal effect). Conditions: purified GBA, blue fluorogenic substrate, 40 min. The method, boiled down:
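Normal human glucocerebrosidase (0.2 nM) with blue fluorogenic substrate (80 uM final) in citrate/phosphate pH 5.9 with 10mM sodium taurocholate, 0.01% tween-20; 40 min RT, NaOH/glycine stop; fluorescence Ex 365/Em 440; AC50 from a titration from 0.6 nM upwards.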

Experiment [2] is described as follows: AP1 Signaling Pathway (AID 357; active = well fitted curve in either direction with a large enough effect, not every such curve was filed as active;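 also: ME-180 reporter cells stimulated with EGF at its EC50 level; % is scaled to controls: 0 for no effect and ±100 for the full control effect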). As to conditions: ME-180 AP-1-bla reporter, EGF-induced, beta-lactamase ratio, 5 h; at 7.69 µM (top of the series) unless noted. In outline:
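Beta-lactamase reporter under AP-1 response element, ME-180 background. Stimulus: EC50 EGF. Compound exposure 5 h, 37 °C. Detection: CCF4, 2.5 h RT, 460/530 nm. Values: AC50 from titration.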

Experiment [3] addresses Cytochrome P450 1A2 (Homo sapiens) (UniProt P05177). The experiment in a line: p450-cyp1a2 (AID 410; calls by dose curve; also: potency is read from the fitted curve at half-maximal effect). As to conditions: recombinant CYP1A2, luciferin-ME demethylation, luminescence; series mostly up to 57 µM. The method, boiled down:
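20nM CYP1A2, 100uM Luciferin-ME (=Km), 100mM KPO4; cpd 10 min RT; +NADPH regen, 60 min RT; stop/detect 20 min; luminescence. Normalized to furafylline 57 uM = full inhibition.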

Experiment [4] in a line: NFAT Signaling Pathway (AID 444; active = well fitted curve in either direction with a large enough effect, not every such curve was filed as active;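 also: carbachol stimulus at about its EC50 of 1 µM final; % is scaled to controls: 0 for no effect and ±100 for the full control effect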). Conditions: Jurkat NFAT-bla M1, carbachol, beta-lactamase ratio, 5 h; at 7.69 µM (top of the series) unless noted. The method, boiled down:
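Jurkat cells carrying an NFAT-driven β-lactamase reporter and co-transfected muscarinic M1 receptor were treated with compound plus carbachol (1 uM final, an EC50 level) for 5 h at 37 °C. CCF4 loading followed for 1 h at RT; 460/530 nm ratio gave %activity.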

Experiment [5] is described as follows: Stat Signaling Pathway (AID 446; active = well fitted curve in either direction with a large enough effect, not every such curve was filed as active;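 also: ME-180 cervical cancer cells given 40 pM IL-6 alongside compound; SIE-controlled beta-lactamase reporter measured as 460/530 nm FRET emission ratio; % is scaled to controls: 0 for no effect and ±100 for the full control effect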). Conditions: ME-180 (cervical carcinoma) SIE beta-lactamase reporter, IL-6 stimulated, 5 h; at 7.69 µM (top of the series) unless noted. In outline:
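Normalization used AC90 stimulation (300 pM IL-6) and AC90 inhibition (125 nM pan-JAK inhibitor at 40 pM IL-6). The underlying signal is SIE-driven beta-lactamase in ME-180 cells after 5 h IL-6 exposure with compound.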

The target in experiment [6] is Glucocorticoid receptor (Homo sapiens) (UniProt P04150). Briefly: GR-GFP Redistribution (AID 450;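 active = compounds whose dose series gives a full or clear partial fitted curve of increased nuclear translocation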; also: potency is read from the fitted curve at half-maximal effect). As to conditions: U2OS GR-GFP nuclear translocation, laser cytometry, 2 h.
For experiment [7] the target is unchanged. The experiment in a line: GR-EFC Redistribution (AID 451; calls by dose curve; also: potency is read from the fitted curve at half-maximal effect). As to conditions: CHO-K1 GR-EFC translocation, beta-gal luminescence, 2 h. The method, boiled down: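 CHO-K1 cells stably expressing nuclear-localized β-gal enzyme acceptor and GR fused C-terminally to the enzyme donor fragment; ligand-driven nuclear translocation restores β-gal by complementation. Compounds titrated up to 46 uM final, 2 h at 37 °C; luminescence read.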

For experiment [8], the target named is Mitogen-activated protein kinase 10 (Mus musculus) (UniProt Q61831). Briefly: JNK3 AlphaScreen Assay (AID 530; active = well fitted curve in either direction with a large enough effect, not every such curve was filed as active;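 also: kinase came from lysate of stimulated human HepG2 cells; % is scaled to controls: 0 for no effect and ±100 for the full control effect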). Conditions: JNK3 lysate, c-Jun phosphorylation; series mostly up to 57.1 µM. The method, boiled down: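 Biotinylated GST-cJun(1-79) served as substrate for JNK3 in HepG2 lysates stimulated with IL-1beta and TNF-alpha. ATP was 10 uM final, pH 7.6. Ser73 phosphorylation was quantified by AlphaScreen (680 nm excitation).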
Background: Bead proximity is the source of the signal in Alpha formats.

Experiment [9] concerns the target 3',5'-cyclic-AMP phosphodiesterase 4B (Homo sapiens) (UniProt Q07343). The experiment in a line: qHTS Assay for Inhibitors of PDE-IV (AID 607; active = well fitted activation curve with a large enough effect in the main read-out, with a control signal flat, not every such curve was filed as active; also: % of control where 0% means no effect). As to conditions: HEK293 ACTOne CNG channel cells, membrane potential fluorescence; series mostly up to 22.9 µM. In outline: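 HEK293 ACTOne cells with CNG channel (1000/well), endogenous PDE4; membrane potential dye, compounds up to 22.9 uM final. Fluorescence Ex 535/Em 590; RO 20-1724 (100 uM final) as reference.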

The target in experiment [10] is Cytochrome P450 3A4 (Homo sapiens) (UniProt P08684). Briefly: qHTS Assay for Activators of Cytochrome P450 3A4 (AID 885). Also: nearly all actives have a fitted effect of over 65% in size. Conditions: recombinant CYP3A4, Luciferin-PPXE luminescence, 60 min; series mostly up to 57.1 µM. The method, boiled down:
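Human CYP3A4 dealkylates Luciferin-PPXE to luciferin, which luciferase detection converts to light. Substrate was at its KM (25uM), buffer 200mM KPO4, reaction 60 min at RT.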
Background: In qHTS, concentration-response curves come from the screen itself.

Experiment [11] addresses Dual specificity protein kinase CLK4 (Homo sapiens) (UniProt Q9HAZ1). Briefly: qHTS Assay for Inhibitors of CDC-like Kinase 4 (Kinase-Glo Assay) (AID 1770). Also: nearly all actives have a fitted effect of over 65% in size. Also: potency is read from the fitted curve at half-maximal effect. As to conditions: recombinant Clk4, Kinase-Glo ATP depletion luminescence; series mostly up to 66.7 µM. In outline: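 Luminescent ATP-depletion read-out (Kinase-Glo) after 4.5 h room-temperature reaction of Clk4 (25 nM final) with RS peptide (100 uM) and ATP (1 uM), pH 7.5 Tris buffer with MgCl2 and DTT.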

For experiment [12] the target is unchanged. The experiment in a line: qHTS Assay for Inhibitors of CDC-like Kinase 4 (ADP-Glo Assay) (AID 1771). Also: nearly all actives have a fitted effect of over 70% in size. Also: potency is read from the fitted curve at half-maximal effect. As to conditions: recombinant CLK4, ADP-Glo luminescence; series mostly up to 80 µM. The method, boiled down:
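25 nM Clk4, 100 uM RS peptide, 1 uM ATP (final); 2 mM MgCl2, 0.5 mM EGTA, 2.5 mM DTT, 0.01% Triton X-100; 1 hr RT. ADP-Glo readout: ATP depletion 45 min, conversion/luciferase 30 min, luminescence.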

The target is the same in experiment [13]. Briefly: qHTS Assay for Inhibitors of CDC-like Kinase 4 (ADP-FP Assay) (AID 1795). Also: nearly all actives have a fitted effect of over 60% in size. Also: potency is read from the fitted curve at half-maximal effect. As to conditions: Transcreener ADP fluorescence polarization; series mostly up to 50 µM. In outline:
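Kinase activity was measured as ADP production using Transcreener orange tracer (4 nM) and ADP antibody (1 ug/mL) fluorescence polarization, with ADP calculated from a calibration curve. The 1 h reaction contained 6.25 nM Clk4, 1 uM ATP and 100 uM RS peptide at pH 7.5 with Mg2+.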

The nature of experiment [14]: Primary qHTS for small molecule stabilizers of the endoplasmic reticulum resident proteome: Secreted ER Calcium Modulated Protein (SERCaMP) assay (AID 1508630). Also: % is scaled to controls: 0 for no effect and ±100 for the full control effect. As to conditions: SH-SY5Y GLuc-SERCaMP (Gaussia luciferase released on ER calcium loss) secretion, thapsigargin, luminescence; series mostly up to 38.4 µM. The method, boiled down: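 The SH-SY5Y reporter protocol was run at 3 concentrations up to 38.3 uM (primary) or 11 concentrations (follow-up): 16 h compound, 100 nM thapsigargin for 4 h, then extracellular luciferase luminescence.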

Experiment [15] deals with Cytochrome P450 3A4 (Homo sapiens) (UniProt P08684). The experiment in a line: qHTS Assay for Inhibitors and Substrates of Cytochrome P450 3A4 (AID 884). Also: nearly all actives have a fitted effect of over 50% in size. Also: potency is read from the fitted curve at half-maximal effect. As to conditions: recombinant CYP3A4, Luciferin-PPXE luminescence; series mostly up to 57.1 µM. In outline:
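Luminescent readout of luciferin produced by CYP3A4 (20 nM) dealkylation of Luciferin-PPXE, 25 uM (its KM). NADPH-driven reaction ran 60 min at RT after 10 min compound preincubation; data scaled to 57 uM ketoconazole as 100% inhibition.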

The target in experiment [16] is Ubiquitin carboxyl-terminal hydrolase 1 (Homo sapiens) (UniProt O94782). The experiment in a line: Inhibitors of USP1/UAF1: Pilot qHTS (AID 504865).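 Also: rhodamine fluorescence freed from ubiquitin-rhodamine substrate followed over time; top concentration of the series differs between compounds; % is scaled to controls: 0 for no effect and ±100 for the full control effect; nearly all actives have a fitted effect of over 35% in size.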 As to conditions: purified USP1/UAF1, Ub-rhodamine cleavage fluorescence; series mostly up to 54.9 µM. In outline:
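Deubiquitinase activity followed as kinetic rhodamine fluorescence release from 150 nM Ub-Rho. 1 nM USP1/UAF1 with compound, after 15 min room-temperature preincubation, in HEPES pH 7.8 buffer containing TCEP, EDTA, BSA and Tween-20.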

The target in experiment [17] is Cytochrome P450 2D6 (Homo sapiens) (UniProt P10635). Briefly: qHTS Assay for Inhibitors and Substrates of Cytochrome P450 2D6 (AID 891). Also: potency is read from the fitted curve at half-maximal effect; nearly all actives have a fitted effect of over 60% in size. As to conditions: recombinant CYP2D6, luciferin-ME EGE luminescence; series mostly up to 57.1 µM. The method, boiled down:
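Luminescent read-out of luciferin formed by 5 nM human CYP2D6 demethylating 30 uM Luciferin-ME EGE (Km level) over 60 min at room temperature after NADPH regeneration addition. Data normalized to full inhibition by 1.43 uM quinidine.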

Unmarked numbers belong to inactive results. Inconclusive results are not listed. Active and inactive are the calls of the source. Unless noted, calls follow the shape of the dose curve; as a rule, active = well fitted curve in the direction sought with a large enough effect; inconclusive = small, poorly fitted or top-dose-only effect, or another doubt; inactive = no such curve, though single readings can be large; an effect the other way counts as inactive or inconclusive. Bounds are passed on as bounds.

Sequence of Lysosomal acid glucosylceramidase (Homo sapiens) (P04062 whole entry, looked up): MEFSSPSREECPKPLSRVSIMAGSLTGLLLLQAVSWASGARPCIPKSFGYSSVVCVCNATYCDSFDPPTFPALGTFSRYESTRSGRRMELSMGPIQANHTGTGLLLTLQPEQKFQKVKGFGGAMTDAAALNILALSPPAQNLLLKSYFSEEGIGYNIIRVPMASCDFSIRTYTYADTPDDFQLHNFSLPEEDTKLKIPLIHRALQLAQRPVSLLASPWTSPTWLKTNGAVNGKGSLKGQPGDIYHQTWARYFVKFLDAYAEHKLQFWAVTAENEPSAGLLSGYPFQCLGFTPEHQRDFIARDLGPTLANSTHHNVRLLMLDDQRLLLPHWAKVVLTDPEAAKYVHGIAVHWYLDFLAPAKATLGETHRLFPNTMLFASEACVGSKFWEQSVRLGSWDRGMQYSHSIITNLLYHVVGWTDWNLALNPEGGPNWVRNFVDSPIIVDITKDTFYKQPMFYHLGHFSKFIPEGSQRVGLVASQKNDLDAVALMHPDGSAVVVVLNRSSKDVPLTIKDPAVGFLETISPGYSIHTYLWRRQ
Sequence of Cytochrome P450 1A2 (Homo sapiens) (P05177 whole entry, looked up): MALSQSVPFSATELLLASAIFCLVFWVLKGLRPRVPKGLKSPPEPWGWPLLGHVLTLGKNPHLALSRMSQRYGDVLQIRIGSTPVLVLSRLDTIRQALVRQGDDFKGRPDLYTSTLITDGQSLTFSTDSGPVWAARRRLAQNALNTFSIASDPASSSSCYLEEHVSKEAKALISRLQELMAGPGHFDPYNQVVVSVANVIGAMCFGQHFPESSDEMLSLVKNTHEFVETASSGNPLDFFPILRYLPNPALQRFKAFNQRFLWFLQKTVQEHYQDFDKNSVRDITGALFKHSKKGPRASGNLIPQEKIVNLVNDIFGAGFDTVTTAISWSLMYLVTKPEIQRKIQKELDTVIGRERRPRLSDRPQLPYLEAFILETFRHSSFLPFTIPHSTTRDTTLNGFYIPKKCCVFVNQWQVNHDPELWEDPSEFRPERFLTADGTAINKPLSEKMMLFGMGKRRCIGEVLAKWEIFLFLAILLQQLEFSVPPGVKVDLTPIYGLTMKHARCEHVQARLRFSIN
Sequence of 3',5'-cyclic-AMP phosphodiesterase 4B (Homo sapiens) (Q07343 whole entry, looked up): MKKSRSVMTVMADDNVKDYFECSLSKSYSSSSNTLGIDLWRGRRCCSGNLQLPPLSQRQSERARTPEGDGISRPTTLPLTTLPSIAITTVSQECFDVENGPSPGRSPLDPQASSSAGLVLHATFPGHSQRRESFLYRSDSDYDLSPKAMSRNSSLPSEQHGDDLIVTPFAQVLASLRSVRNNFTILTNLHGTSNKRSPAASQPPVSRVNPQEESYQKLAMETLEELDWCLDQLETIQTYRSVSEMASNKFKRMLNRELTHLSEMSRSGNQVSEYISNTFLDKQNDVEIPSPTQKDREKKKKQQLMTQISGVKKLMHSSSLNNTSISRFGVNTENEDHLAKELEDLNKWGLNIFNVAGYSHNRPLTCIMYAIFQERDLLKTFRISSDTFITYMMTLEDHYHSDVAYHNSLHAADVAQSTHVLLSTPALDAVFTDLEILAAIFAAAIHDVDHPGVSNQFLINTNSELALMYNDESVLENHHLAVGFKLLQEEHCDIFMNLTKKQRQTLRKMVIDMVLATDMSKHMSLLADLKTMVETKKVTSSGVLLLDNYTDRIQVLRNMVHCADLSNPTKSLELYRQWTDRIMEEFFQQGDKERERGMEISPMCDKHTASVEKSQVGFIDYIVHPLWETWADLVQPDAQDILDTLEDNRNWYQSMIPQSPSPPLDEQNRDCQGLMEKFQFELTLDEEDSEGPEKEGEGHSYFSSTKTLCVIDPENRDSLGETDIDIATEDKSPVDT
Sequence of Glucocorticoid receptor (Homo sapiens) (P04150 whole entry, looked up, the tested form may be a part): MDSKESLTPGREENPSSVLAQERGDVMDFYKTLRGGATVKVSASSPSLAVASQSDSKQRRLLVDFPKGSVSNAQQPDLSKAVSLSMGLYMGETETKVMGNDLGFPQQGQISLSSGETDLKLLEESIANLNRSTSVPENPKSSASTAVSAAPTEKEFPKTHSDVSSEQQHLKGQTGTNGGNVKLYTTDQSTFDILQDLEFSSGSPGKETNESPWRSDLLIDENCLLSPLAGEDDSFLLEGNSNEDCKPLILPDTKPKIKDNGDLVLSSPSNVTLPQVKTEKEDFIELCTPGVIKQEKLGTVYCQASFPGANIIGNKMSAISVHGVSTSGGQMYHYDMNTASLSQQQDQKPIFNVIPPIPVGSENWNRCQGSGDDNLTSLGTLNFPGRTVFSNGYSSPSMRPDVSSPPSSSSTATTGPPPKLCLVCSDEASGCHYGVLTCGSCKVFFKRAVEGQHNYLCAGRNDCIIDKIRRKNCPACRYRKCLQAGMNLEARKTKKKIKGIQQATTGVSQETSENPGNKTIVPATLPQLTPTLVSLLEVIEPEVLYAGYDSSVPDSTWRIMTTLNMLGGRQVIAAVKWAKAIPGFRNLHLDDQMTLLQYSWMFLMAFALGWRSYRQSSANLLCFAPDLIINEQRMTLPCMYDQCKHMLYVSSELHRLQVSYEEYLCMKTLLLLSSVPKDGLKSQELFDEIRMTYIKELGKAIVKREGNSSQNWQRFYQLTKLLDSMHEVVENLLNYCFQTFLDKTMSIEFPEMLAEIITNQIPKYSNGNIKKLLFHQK
Sequence of Ubiquitin carboxyl-terminal hydrolase 1 (Homo sapiens) (O94782 whole entry, looked up): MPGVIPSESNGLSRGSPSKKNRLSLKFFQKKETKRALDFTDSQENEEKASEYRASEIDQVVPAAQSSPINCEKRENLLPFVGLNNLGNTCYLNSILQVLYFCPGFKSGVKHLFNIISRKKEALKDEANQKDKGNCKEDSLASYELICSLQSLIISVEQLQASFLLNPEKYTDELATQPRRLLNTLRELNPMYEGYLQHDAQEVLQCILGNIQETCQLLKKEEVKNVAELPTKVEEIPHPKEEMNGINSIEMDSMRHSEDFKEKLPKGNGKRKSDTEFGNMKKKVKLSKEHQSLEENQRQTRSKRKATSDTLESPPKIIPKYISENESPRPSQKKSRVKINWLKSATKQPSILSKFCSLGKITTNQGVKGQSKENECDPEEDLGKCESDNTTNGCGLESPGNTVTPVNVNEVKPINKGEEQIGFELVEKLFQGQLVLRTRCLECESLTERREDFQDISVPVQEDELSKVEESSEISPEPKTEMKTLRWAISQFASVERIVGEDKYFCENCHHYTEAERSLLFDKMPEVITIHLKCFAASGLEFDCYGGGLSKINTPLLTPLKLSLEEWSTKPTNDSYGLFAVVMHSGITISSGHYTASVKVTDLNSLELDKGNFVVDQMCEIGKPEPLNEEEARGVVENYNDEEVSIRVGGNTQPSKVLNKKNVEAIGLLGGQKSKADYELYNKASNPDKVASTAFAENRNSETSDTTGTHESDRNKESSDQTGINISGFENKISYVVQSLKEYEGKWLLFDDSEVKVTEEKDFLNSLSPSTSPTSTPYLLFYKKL
Sequence of Cytochrome P450 3A4 (Homo sapiens) (P08684 whole entry, looked up): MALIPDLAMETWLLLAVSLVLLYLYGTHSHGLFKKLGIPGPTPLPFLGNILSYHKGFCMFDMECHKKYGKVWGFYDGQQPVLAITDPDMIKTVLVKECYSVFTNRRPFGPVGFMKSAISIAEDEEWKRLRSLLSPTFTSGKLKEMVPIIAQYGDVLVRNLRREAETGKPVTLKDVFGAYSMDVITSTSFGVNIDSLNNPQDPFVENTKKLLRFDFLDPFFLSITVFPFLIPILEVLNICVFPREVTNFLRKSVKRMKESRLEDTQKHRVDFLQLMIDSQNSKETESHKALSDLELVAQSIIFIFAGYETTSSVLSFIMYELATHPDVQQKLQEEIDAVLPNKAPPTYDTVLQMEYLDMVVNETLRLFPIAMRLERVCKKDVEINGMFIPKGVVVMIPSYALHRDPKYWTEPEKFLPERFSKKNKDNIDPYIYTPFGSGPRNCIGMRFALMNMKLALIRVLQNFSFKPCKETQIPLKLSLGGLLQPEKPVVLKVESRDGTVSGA
Sequence of Dual specificity protein kinase CLK4 (Homo sapiens) (Q9HAZ1 whole entry, looked up): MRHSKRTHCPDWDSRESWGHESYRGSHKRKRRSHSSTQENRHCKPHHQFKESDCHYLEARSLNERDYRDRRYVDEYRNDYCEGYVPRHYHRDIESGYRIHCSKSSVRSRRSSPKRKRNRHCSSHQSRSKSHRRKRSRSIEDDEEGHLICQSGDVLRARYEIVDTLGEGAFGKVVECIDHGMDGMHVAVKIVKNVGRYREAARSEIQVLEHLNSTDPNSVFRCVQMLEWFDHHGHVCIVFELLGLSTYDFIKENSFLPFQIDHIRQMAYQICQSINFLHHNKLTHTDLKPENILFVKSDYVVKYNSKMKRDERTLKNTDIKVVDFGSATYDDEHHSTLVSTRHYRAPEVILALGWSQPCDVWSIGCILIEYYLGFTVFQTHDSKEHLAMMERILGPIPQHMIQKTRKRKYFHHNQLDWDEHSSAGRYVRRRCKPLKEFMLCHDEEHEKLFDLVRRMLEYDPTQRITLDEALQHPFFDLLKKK
Sequence of Cytochrome P450 2D6 (Homo sapiens) (P10635 whole entry, looked up): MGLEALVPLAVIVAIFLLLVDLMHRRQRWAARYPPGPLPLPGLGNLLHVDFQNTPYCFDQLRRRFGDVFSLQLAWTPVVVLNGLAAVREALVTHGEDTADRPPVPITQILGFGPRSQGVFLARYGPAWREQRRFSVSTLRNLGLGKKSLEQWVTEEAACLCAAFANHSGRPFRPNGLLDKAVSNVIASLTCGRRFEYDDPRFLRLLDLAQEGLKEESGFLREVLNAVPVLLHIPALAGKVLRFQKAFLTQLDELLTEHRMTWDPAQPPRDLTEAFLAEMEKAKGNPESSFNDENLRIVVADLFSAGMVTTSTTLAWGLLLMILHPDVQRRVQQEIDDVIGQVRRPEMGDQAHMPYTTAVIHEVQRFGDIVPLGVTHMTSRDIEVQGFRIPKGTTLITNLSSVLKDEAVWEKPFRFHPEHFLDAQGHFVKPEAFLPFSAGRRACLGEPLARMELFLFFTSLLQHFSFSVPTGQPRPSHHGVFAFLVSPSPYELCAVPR

With `COc1ccccc1-c1nc(NCc2cccnc2)c2ccccc2n1`, the Potency in experiment [1] is greater than 11.4 µM; in experiment [3] it was 0.794 µM (active); in experiment [6], greater than 46 µM; in experiment [7], greater than 46 µM. Besides, the activity change, negative = inhibition in [2] was 10.5%; in experiment [4], -29.2%. Besides, the activity, negative = inhibition in experiment [5] is 12.9%. Also, the Potency result in experiment [8], in experiment [9], in experiment [10], in [11], in experiment [12] and in experiment [13] was “inactive” throughout. Further, the result in [14] was inactive.

In the case of `Cc1ccccc1-c1nc(NC2CC2)c2ccccc2n1`, the Potency in experiment [1] was 1.17 µM (active); in experiment [3], 0.501 µM (active); in [6], greater than 46 µM; in experiment [15] it was 3.98 µM (active); in [11], 12.6 µM (active); in [12] it was 11.2 µM (active). Moreover, in experiment [13], the Potency is 10 µM (active). The activity change, negative = inhibition is 17.6% in experiment [2] and -19.1% in experiment [4]. Further, the activity, negative = inhibition in [5] was -0.286%. For the same compound, the Potency result in experiment [8], in [10] and in experiment [16] was “inactive” in each case. For the same compound, the result in experiment [14] was inactive.

`COc1cccc(-c2nccc(NCc3cccnc3)n2)c1`: the Potency in [1] was greater than 11.4 µM; in experiment [3] it was 0.158 µM (active); in experiment [6], greater than 46 µM; in [7], greater than 46 µM; in experiment [15], 1.26 µM (active); in experiment [11], 7.08 µM (active). Besides, the Potency was 7.08 µM (active) in [12] and 6.31 µM (active) in experiment [13]. In addition, the activity change, negative = inhibition is -20.9% in experiment [2] and 8.95% in experiment [4]. Moreover, the activity, negative = inhibition in experiment [5] is -2.24%. The Potency result in experiment [9], in [10] and in experiment [16] was “inactive” in each case. In addition, the outcome in experiment [14] was inactive.

On to `COc1ccc(CNc2ccnc(-c3ccccc3OC)n2)c(OC)c1`, for which the Potency in [1] was greater than 11.4 µM; in experiment [3], 5.01 µM (active); in experiment [6], greater than 46 µM; in [7], greater than 46 µM; in experiment [15] it was 6.31 µM (active); in experiment [17], 3.98 µM (active). For the same compound, the results for the activity change, negative = inhibition in experiment [2] and in experiment [4] were 3.33% and -9.22%, respectively. In addition, the activity, negative = inhibition in [5] is 1.07%. In addition, the Potency result in experiment [8], in [10], in experiment [11], in [12] and in experiment [13] was “inactive” each time. The outcome in experiment [14] was inactive.

Regarding `CN(C)C(=O)c1ccc(-c2nccc(N(C)Cc3ccco3)n2)cc1`, the Potency in [1] is greater than 11.4 µM; in experiment [3] it was 12.6 µM (active); in [7] it was greater than 46 µM. In addition, the activity change, negative = inhibition in [2] was -6.22%; in [4], -2.09%. Moreover, the activity, negative = inhibition in [5] is 4.76%. For the same compound, the Potency entry in experiment [8], in experiment [9], in [11], in experiment [12], in experiment [13] and in experiment [16] was “inactive” in each case. For the same compound, in experiment [14], the result was inactive.

Consider `Cn1c(=O)c(-c2ccc(F)cc2)nc2cnc(N3CCOCC3)nc21`, for which the Potency in experiment [1] was greater than 11.4 µM; in experiment [3], 2.51 µM (active); in [6], greater than 9.22 µM; in [7], greater than 46 µM. Also, the results for the activity change, negative = inhibition in [2] and in [4] were 14.8% and 24.2%, respectively. Besides, the Potency entry in experiment [8], in [9], in experiment [15], in experiment [11], in [12] and in [13] was “inactive” throughout. Moreover, in [16], the Potency entry was “inactive”. In addition, the outcome in [14] was inactive.
